Experimental data: PubChem BioAssay (EPA / NIEHS)
Results filed as inconclusive are left out. Active and inactive are the calls of the source. Rule for the calls: active = hit-call score of the fitted dose curve at least 0.9, where 1 is the maximum; inconclusive = response in the unintended direction; inactive = score below 0.9.

These compounds were tested against human Opioid Receptor Mu (Opiate Mu), OPRM1 (gene 4988) (UniProt P35372) (assay: NVS_GPCR_hOpiate_mu: NovaScreen (NVS) G Protein-Coupled Receptor Assay for human Opioid Receptor Mu (Opiate Mu) (AID 2283290);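 note: hits lower bound tracer signal versus DMSO meaning displacement of the ligand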).
Chain of human Opioid Receptor Mu (Opiate Mu), OPRM1 (gene 4988) (P35372 whole entry, looked up): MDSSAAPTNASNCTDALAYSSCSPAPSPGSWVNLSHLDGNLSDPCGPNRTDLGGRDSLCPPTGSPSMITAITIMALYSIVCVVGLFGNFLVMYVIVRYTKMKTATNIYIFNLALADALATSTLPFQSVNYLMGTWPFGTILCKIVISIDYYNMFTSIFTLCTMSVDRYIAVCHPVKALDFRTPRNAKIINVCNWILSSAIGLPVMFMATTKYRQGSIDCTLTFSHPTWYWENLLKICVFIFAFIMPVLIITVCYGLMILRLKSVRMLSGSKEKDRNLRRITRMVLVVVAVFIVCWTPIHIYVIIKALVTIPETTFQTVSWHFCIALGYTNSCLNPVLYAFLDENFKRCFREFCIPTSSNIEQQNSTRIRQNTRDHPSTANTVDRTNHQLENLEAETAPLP
Experimental: NVS_GPCR_hOpiate_mu is a biochemical, single-readout assay that uses extracted gene-proteins from CHO in a cell-free assay. Measurements were taken 2.5 hours after chemical dosing in a 96-well plate.NVS_GPCR_hOpiate_mu is one of one assay component(s) measured or calculated from the NVS_GPCR_hOpiate_mu assay. It is designed to make measurements of radioligand binding, a form of binding reporter, as detected with scintillation counting signals by Filter-based radiodetection technology.Data from the assay component NVS_GPCR_hOpiate_mu was analyzed into 1 assay endpoint. This assay endpoint, NVS_GPCR_hOpiate_mu, was analyzed in the positive analysis fitting direction relative to DMSO as the negative control and baseline of activity. Using a type of binding reporter, loss-of-signal activity can be used to understand changes in the binding as they relate to the gene OPRM1. Furthermore, this assay endpoint can be referred to as a primary readout, because the performed assay has only produced 1 assay endpoint. To generalize the intended target to other relatable targets, this assay endpoint is annotated to the gpcr intended target family, where the subfamily is rhodopsin-like receptor.
Binding assays used specific radioligands (tritiated, iodinated) with non-radioactive competitive displacement ligands in agonist or antagonist protocols (as indicated) and various reference compounds and inhibitors to titrate specific binding to receptors and transporters. Most enzyme assays (CYPs, kinases, phosphatases, proteases, HDACs) used recombinant protein and specific substrates (fluorescence mostly, some colorimetric and radioactive) and inhibitors, followed by a biochemical separation of substrate and product. All assays for the biochemical HTS were initially run in duplicate at a single concentration (10 uM for CYP450 assays and 25 uM for all others). […] Each assay was run with positive and negative controls, and concurrent controls on every plate. The follow-up (secondary) screen tested active chemical-pairs in concentration series, as well as a few additional assays not tested in the primary screen, some selected negative inactives, and several cases re-run in the concentration series for confirmatory purposes.

AC50, active:
CCc1cc(SCc2sc(-c3ccc(C(F)(F)F)cc3)nc2CN2CCN(c3ccc(OC)cc3)CC2)ccc1OCC(=O)O 4.54 µM, CCOC(=O)COc1ccc2c(c1)CC(NCC(O)c1cccc(Cl)c1)CC2 (stereo not given) 5.18 µM, CCn1nc(Cc2ccccc2)cc1C1CCN(C[C@H]2C[C@H](N(C)[C@@H](C(=O)O)C(C)C)C[C@@H]2c2cccc(F)c2)CC1 8.81 µM, O=C(CCCCCCCCc1cccnc1)N1CCC(C=C(c2ccccc2)c2ccccc2)CC1 24.7 µM, CNS(=O)(=O)c1cc(C(=O)N2CCC(CCN3C4CCC3CC(n3c(C)nc5ccccc53)C4)(c3cccc(F)c3)CC2)c(Cl)cc1F (stereo not given) 4.96 µM, COc1cccc(-c2ccc(/C=C\CN3CCCCCC3)cc2Cl)c1 12.3 µM, Cc1[nH]cnc1C[C@H]1CCc2c(C)c3ccccc3n2C1=O 6.29 µM, CCOc1cccc(-n2cc(C(=O)N3CCN(c4cc(C(=O)O)c5ccccc5c4)CC3)nc2-c2ccc(C)cc2)c1 23.8 µM, CC[C@H]1CC[C@H](NCc2cc3c(cc2OC)[C@H]2C[C@H]2C(=O)N3C)[C@H](c2ccccc2)N1 5.7 µM

outcome, inactive:
On1ccccc1=S, CCOC(=O)c1ccc(C2CCC(NC[C@H](O)COc3ccc(O)c(NS(C)(=O)=O)c3)CC2)cc1 (stereo not given in full), O=C(O)CC(O)C(=O)O (stereo not given), CC(C)=CCCC(C)CCO (stereo not given), CCC(C)(C)C(=O)O[C@H]1C[C@@H](C)C=C2C=C[C@H](C)[C@H](CC[C@@H]3C[C@@H](O)CC(=O)O3)[C@H]21, CCCCCCc1ccc(O)cc1O
